# Active and inactive are the calls of the source. Unless noted, the rule behind the calls is not given here.
# What was measured:
# [1] = HepG2 liver cancer cell viability effects, profiling panel, resazurin fluorescence, 24 h, PK04 Diversity Set (AID 1172); conditions: higher = more signal; note: test concentration not given here
# [2] = basal S. cerevisiae growth modulation, no modifier, primary screen, OD600, strain BY4716, 24 h, basal condition (AID 1173); conditions: OD600, 24 h, higher = more signal, called active from +8 up or from −8 down
# [3] = MM1S myeloma cell viability, profiling panel, resazurin fluorescence, basal, 24 h, PK04 Diversity Set (AID 1174); conditions: higher = more signal, called active from +8 up or from −8 down;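 note: MM1S multiple myeloma cell line; test concentration not given here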
# [4] = target: Dihydroorotate dehydrogenase (quinone), mitochondrial (Plasmodium falciparum (isolate 3D7)) (UniProt Q08210); test: PfDHODH enzyme inhibitors, primary screen, biochemical, C-terminal His tag, absorbance 600 nm (AID 1175); conditions: DCIP absorbance 600 nm, higher = more signal, called active from +8 up or from −8 down;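 note: recombinant parasite enzyme with a five histidine tag at its C terminus; test concentration not given here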
# [5] = P. aeruginosa biofilm formation inhibitors, primary screen, strain PAO1, LB-PBS medium, absorbance 600 nm (AID 1176); note: test concentration not given here; conditions: P. aeruginosa PAO1 growth/biofilm, A600, 12 h; higher = more signal
# [6] = S. cerevisiae RM11-1a growth modifiers, primary screen, strain RM11-1a, OD600, basal, 24 h (AID 1177); conditions: OD600, 24 h, higher = more signal, called active from +8 up or from −8 down;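 note: cultures grown under basal conditions with no added stressor; test concentration not given here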
# [7] = E. coli acrAB mutant growth effects, primary screen, E. coli filamentation inducers, strain DRC39, OD650, 24 h (AID 1178); conditions: higher = more signal, called active from +8 up or from −8 down;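 note: growth measured as culture turbidity by optical density at 650 nm; test concentration not given here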
# [8] = E. coli acrAB mutant growth effects, primary screen, E. coli filamentation inducers, strain DRC39, OD650, 48 h (AID 1179);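 note: screen aims at cell division blockers that make cells filament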; conditions: E. coli DRC39 delta-acrAB growth, higher = more signal, called active from +8 up or from −8 down
# [9] = RPMI8226 myeloma cell viability, profiling panel, resazurin fluorescence, basal, 24 h, PK04 Diversity Set (AID 1180); conditions: higher = more signal;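 note: RPMI8826 multiple myeloma cell line at 5000 cells per well; test concentration not given here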
# [10] = target: E3 ubiquitin-protein ligase XIAP (Homo sapiens) (UniProt P98170); test: XIAP binders, primary screen, biophysical, small-molecule microarray, fluorescence 635 nm (AID 1181); conditions: small-molecule microarray binding, higher = more signal;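 note: score merges 667 nm emission and signal to noise over triplicate slides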
# Chain of E3 ubiquitin-protein ligase XIAP (Homo sapiens) (P98170 whole entry, looked up): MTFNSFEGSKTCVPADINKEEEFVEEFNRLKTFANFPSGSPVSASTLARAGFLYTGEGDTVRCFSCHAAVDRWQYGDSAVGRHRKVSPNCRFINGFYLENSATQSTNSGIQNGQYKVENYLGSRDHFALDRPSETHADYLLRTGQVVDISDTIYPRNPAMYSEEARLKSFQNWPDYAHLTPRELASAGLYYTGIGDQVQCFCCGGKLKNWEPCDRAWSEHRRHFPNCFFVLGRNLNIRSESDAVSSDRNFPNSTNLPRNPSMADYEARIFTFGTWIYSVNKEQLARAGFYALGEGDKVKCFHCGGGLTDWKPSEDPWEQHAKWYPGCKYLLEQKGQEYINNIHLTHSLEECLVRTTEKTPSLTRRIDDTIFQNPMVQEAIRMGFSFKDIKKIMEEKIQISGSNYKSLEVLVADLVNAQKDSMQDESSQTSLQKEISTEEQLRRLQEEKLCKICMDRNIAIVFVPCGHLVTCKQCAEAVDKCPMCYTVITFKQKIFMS
# Chain of Dihydroorotate dehydrogenase (quinone), mitochondrial (Plasmodium falciparum (isolate 3D7)) (Q08210 whole entry, looked up): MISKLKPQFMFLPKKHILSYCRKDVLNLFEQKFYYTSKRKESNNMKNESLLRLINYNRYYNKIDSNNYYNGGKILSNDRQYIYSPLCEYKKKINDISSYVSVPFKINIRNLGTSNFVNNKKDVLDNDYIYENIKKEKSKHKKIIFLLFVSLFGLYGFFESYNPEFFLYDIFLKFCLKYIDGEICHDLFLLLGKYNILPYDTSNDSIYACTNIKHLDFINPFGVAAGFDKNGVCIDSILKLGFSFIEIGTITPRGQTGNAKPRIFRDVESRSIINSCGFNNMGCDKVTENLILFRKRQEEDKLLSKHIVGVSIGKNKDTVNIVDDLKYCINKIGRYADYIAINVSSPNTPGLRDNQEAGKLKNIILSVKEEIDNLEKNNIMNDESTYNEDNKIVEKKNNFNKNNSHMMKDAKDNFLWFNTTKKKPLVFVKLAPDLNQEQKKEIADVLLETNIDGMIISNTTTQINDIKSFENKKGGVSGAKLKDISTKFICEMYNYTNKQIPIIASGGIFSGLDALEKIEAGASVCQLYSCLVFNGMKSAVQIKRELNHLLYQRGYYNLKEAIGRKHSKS
Structure (SMILES),z-score [1],z-score [2],z-score [3],composite z-score [4],z-score [5],z-score [6],z-score [7],z-score [8],z-score [9],composite z-score [10]
C=C(CC1([C@@H](NP(=O)(c2ccccc2)c2ccccc2)[C@H]2C[C@@H]2CCCC)CC1)c1cccc(OC)c1,2.56,2.17 (inactive),1.08 (inactive),-0.0873 (inactive),0.0944 (inactive),1.61 (inactive),-0.283 (inactive),-0.216 (inactive),3.23,0.219
CC(C)(C)OC(=O)CC[C@@]1(C(=O)N2CCOCC2)N=C(c2ccc(OCCCO)cc2)O[C@@H]1c1ccccc1CN=[N+]=[N-],-0.538,-0.295 (inactive),-0.383 (inactive),-0.405 (inactive),0.342 (inactive),-0.423 (inactive),-0.294 (inactive),-0.0909 (inactive),-0.365,0.0345
COC(=O)C1=CC(CCCO)=CC(c2ccc(CN3CCCC3)cc2)N(C)C=C1C(=O)OC (stereo not given),0.407,0.0335 (inactive),-0.381 (inactive),-1.58 (inactive),0.543 (inactive),0.326 (inactive),0.98 (inactive),1.32 (inactive),0.154,-0.153
COc1ccc(NN2C(C(O)c3ccccc3)C=CC3C(=O)N(C4CCCCC4)C(=O)C32)cc1 (stereo not given),-0.403,0.047 (inactive),-0.0925 (inactive),-0.638 (inactive),0.505 (inactive),1.5 (inactive),-0.0187 (inactive),0.0413 (inactive),0.0134,0.0348
O=C1OCC=C[C@H]2OC34C=CCN(Cn5nnc6ccccc65)C(=O)[C@H]3N(CCO)C(=O)[C@@H]4[C@@H]12 (stereo not given in full),-0.779,0.818 (inactive),-0.176 (inactive),-0.642 (inactive),-0.332 (inactive),-0.581 (inactive),0.0034 (inactive),-0.0669 (inactive),-0.256,-0.0749
C=CCNC(=O)[C@@H]1[C@H]2C(=O)O[C@H](c3ccccc3)[C@H](c3ccccc3)N2[C@H](c2ccc(O)cc2)[C@@]12C(=O)N(C(=O)OCCOC)c1ccc(C#CCC(C(=O)OC)C(=O)OC)cc12,0.475,-0.17 (inactive),0.716 (inactive),-2.5 (inactive),0.089 (inactive),1.88 (inactive),1.09 (inactive),0.666 (inactive),-1.73,0.0859
CN1C(=O)C2CC=C(C3=CCO[C@@H]3[C@H]3CCCN3S(=O)(=O)c3ccccc3[N+](=O)[O-])CC2C1=O (stereo not given in full),0.277,0.175 (inactive),-0.354 (inactive),-0.912 (inactive),0.425 (inactive),0.0123 (inactive),0.527 (inactive),0.189 (inactive),0.0213,-0.187
CC(C)N1CC=CC23O[C@@H]4/C=C\CCCOC(=O)C4[C@H]2C(=O)N(C(C)CO)[C@@H]3C1=O (stereo not given in full),0.876,-1.69 (inactive),0.832 (inactive),-0.555 (inactive),0.0126 (inactive),0.14 (inactive),1.1 (inactive),0.906 (inactive),0.734,-0.102
CN1C(=O)C2C=CC(C(O)c3ccc(I)cc3)N(N(c3ccccc3)c3ccccc3)C2C1=O (stereo not given),-0.476,0.943 (inactive),-0.788 (inactive),0.0495 (inactive),0.944 (inactive),0.67 (inactive),-1.36 (inactive),-0.105 (inactive),-1.1,0.95
NCCCCCCNC(=O)[C@@H]1C[C@@H]2C(=O)NCC(=O)N2[C@@H]1c1cccc(OCCO)c1,-0.903,-0.277 (inactive),0.717 (inactive),-0.775 (inactive),-0.0617 (inactive),-0.121 (inactive),0.295 (inactive),0.976 (inactive),0.438,-0.213
[N-]=[N+]=NCc1ccccc1C[C@]1(C(=O)N2CCCCC2)COC(c2ccc(OCCCO)cc2)=N1,0.894,-0.749 (inactive),-0.0967 (inactive),-0.0119 (inactive),0.0405 (inactive),2.36 (inactive),1.4 (inactive),0.815 (inactive),0.791,-0.0604
C[C@]1(C(=O)NC2CC2)c2ccccc2C(=O)N(Cc2cc(F)cc(C(F)(F)F)c2)[C@H]1c1ccc(CO)cc1,1.53,0.411 (inactive),0.872 (inactive),0.712 (inactive),-0.646 (inactive),1.34 (inactive),0.425 (inactive),0.401 (inactive),1.04,0.195
COc1ccc([Si](C)(C)[C@@H]2[C@@H](CC(=O)N3CCC[C@H]3CO)O[C@]3(C(=O)N(Cc4cccc(N5C(=O)c6cccc7cccc5c67)c4)c4ccccc43)[C@H]2C)cc1,-0.49,0.313 (inactive),-1.84 (inactive),-1.54 (inactive),0.343 (inactive),0.0797 (inactive),0.995 (inactive),0.787 (inactive),-1.53,0.0834
COCCOC(=O)N1C(=O)[C@@]2(c3cc(C#CCC(C(=O)OC)C(=O)OC)ccc31)[C@H](c1ccc(O)cc1)N1[C@H](c3ccccc3)[C@H](c3ccccc3)OC(=O)[C@H]1[C@@H]2C(=O)N1CCc2cc(OC)c(OC)cc2C1,-0.347,-0.672 (inactive),0.222 (inactive),-0.118 (inactive),0.008 (inactive),0.494 (inactive),0.109 (inactive),0.588 (inactive),-0.92,-0.0233
COCCCNC(=O)[C@]1(Cc2ccccc2N=[N+]=[N-])N=C(c2ccc(OCCCO)cc2)O[C@@H]1c1ccccc1,0.83,-0.591 (inactive),-1.25 (inactive),-0.28 (inactive),-0.444 (inactive),-0.029 (inactive),2.99 (inactive),0.26 (inactive),-0.953,0.267
COc1ccc([Si](C)(C)[C@H]2[C@H](CC(=O)N(CCO)Cc3ccccc3)O[C@@]3(C(=O)N(c4ccccc4)c4ccccc43)[C@@H]2C)cc1,-4.7,0.148 (inactive),-8.42 (active),0.531 (inactive),0.838 (inactive),0.29 (inactive),0.997 (inactive),-0.0322 (inactive),-6.25,0.226
COCCOC(=O)N1C(=O)[C@@]2(c3cc(C#CC4=CCCCC4)ccc31)[C@H](c1ccc(O)cc1)N1[C@H](c3ccccc3)[C@H](c3ccccc3)OC(=O)[C@H]1[C@@H]2C(=O)N1CCc2cc(OC)c(OC)cc2C1,0.291,0.0658 (inactive),-0.671 (inactive),-0.0425 (inactive),0.902 (inactive),0.432 (inactive),-0.184 (inactive),-0.119 (inactive),-0.161,-0.0434
CC1C2C(CCCO)=CC(C3C(=O)N(C)C(=O)C23)N1Cc1cccc(OC(F)(F)F)c1 (stereo not given),-1.25,-2.02 (inactive),-0.244 (inactive),0.131 (inactive),-0.0099 (inactive),0.481 (inactive),0.224 (inactive),-0.0843 (inactive),-0.278,0.245
CC(=O)NCCCC[C@@H]1NC(=O)[C@H]2C[C@@H](C(=O)O)[C@@H](c3cccc(OCCO)c3)N2C1=O,-0.7,-0.757 (inactive),0.441 (inactive),-0.969 (inactive),0.118 (inactive),-0.587 (inactive),-0.33 (inactive),0.0133 (inactive),-0.0778,-0.138
C=CCNC(=O)[C@@H]1[C@H]2C(=O)O[C@H](c3ccccc3)[C@H](c3ccccc3)N2[C@H](c2ccc(OCCO)cc2)[C@@]12C(=O)N(C(=O)OCCOC)c1ccccc12,0.0303,1.98 (inactive),-0.522 (inactive),0.659 (inactive),2.69 (inactive),3.16 (inactive),0.446 (inactive),0.282 (inactive),-0.289,0.0623
CCCCCN1CC=CC23O[C@@H]4/C=C\CCCOC(=O)C4[C@H]2C(=O)N(CCO)[C@@H]3C1=O (stereo not given in full),-0.192,-1.2 (inactive),1.22 (inactive),-0.195 (inactive),0.938 (inactive),-0.843 (inactive),0.859 (inactive),0.188 (inactive),0.936,-0.0918
CCOC(=O)C[C@H]1[C@H](OC(=O)Cc2ccc3c(c2)OCO3)[C@@H](NC(=O)CC(C)C)c2cc(OCCCO)ccc2N1C(=O)c1ccc2ccccc2n1,0.0081,-1.8 (inactive),-0.0432 (inactive),-1.94 (inactive),-1.53 (inactive),-0.0738 (inactive),0.57 (inactive),-0.0185 (inactive),-0.255,0.514
CC[C@@H](O[Si](C#C[Si](C(C)C)(C(C)C)C(C)C)(C(C)C)C(C)C)c1cn([C@H](CO)Cc2ccccc2)nn1,1.03,1.79 (inactive),0.604 (inactive),-0.572 (inactive),0.183 (inactive),0.959 (inactive),-0.316 (inactive),0.413 (inactive),1.24,-0.207
COC(=O)C(CC#Cc1ccc2c(c1)[C@]1(C(=O)N2)[C@H](C(=O)N2CCN(c3ncccn3)CC2)[C@H]2C(=O)O[C@H](c3ccccc3)[C@H](c3ccccc3)N2[C@@H]1c1ccc(O)cc1)C(=O)OC,-0.146,0.586 (inactive),0.235 (inactive),-15.3 (active),1.67 (inactive),1.25 (inactive),0.167 (inactive),0.26 (inactive),-1.47,0.309

# Reference: PubChem BioAssay
